Data from PubChem BioAssay AID686934 (National Center for Advancing Translational Sciences (NCATS), 2013).
Results filed as inconclusive are left out. Activity calls are given as the source filed them. Calls follow the shape of the dose curve; as a rule, active = well fitted curve in the direction sought with a large enough effect; inconclusive = small, poorly fitted or top-dose-only effect, or another doubt; inactive = no such curve, though single readings can be large or run the other way.

Assay: qHTS screen for small molecules that inhibit ELG1-dependent DNA repair: SAR in Cell-Based Luciferin Counter Assay
How it was run: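 Counterscreen: compounds pin-transferred into luciferin substrate reagent, then luciferase added; luminescence read on a CCD imager to flag luciferase inhibitors or enhancers.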

Compound | outcome
Cc1ccc2c(c1)C/C(=C/c1ccc(N(C)C)cc1)C2=O | inactive
COc1ccccc1/C=C/c1nc2ccccc2s1 | inactive
COc1cccc2oc(-c3ccccc3)cc(=O)c12 | inactive
CN(Cc1ccco1)c1ncnc2ccc(-c3cccc(Cl)c3)cc12 | inactive
CSc1ncnc2c1ncn2C1OC(CO)C(O)C1O (stereo not drawn) | inactive
ICC[n+]1csc2ccccc21 | inactive
O=C(COc1ccccc1Cl)Nc1ccc(-c2nc3ccccc3s2)cc1 | inactive
O=C(c1cc2ccccc2[nH]1)c1cc2cc(O)ccc2[nH]1 | inactive
O=c1[nH]c(-c2ccc(-c3cccc(Cl)c3)o2)nc2ccccc12 | inactive
Nc1ccc2cccnc2c1 | inactive
CN(C)c1ccc(N=Nc2ccc(/C=C/c3ccnc4ccccc34)cc2)cc1 | inactive
COc1ccc(-c2cnc(-c3cccnc3)o2)cc1 | inactive
CC(C)C(=O)SCCCCCCC(=O)Nc1nc(-c2ccccc2)cs1 | inactive
CC(=O)Nc1ccc(/C=C/c2sc3ccccc3[n+]2CCCCI)cc1 | inactive
CCCCCn1ncc2c3sc(C)cc3n(C)c2c1=O | inactive
COc1cccc2c1C(=O)/C(=C\c1ccc(N(C)C)cc1)C2 | inactive
Cc1csc(CNc2ncnc3ccc(-c4ccoc4)cc23)c1 | inactive
CC(=O)Nc1sc2c(c1-c1nc3ccccc3s1)CCCNC2 | inactive
